{"source": "PubChem BioAssay AID1259343", "about": "(VanderVen Lab, College of Veterinary Medicine, Cornell …, 2017)", "note": "Hit rate of the full screen: of about 6,200 compounds, about 2,900 (47%) were called active. So high a share suggests a set chosen from earlier hits. This is one part of the list. Values without a mark were called inactive. No stated cut-off is given here; in the data, active means inhibition above about 50%; inactive means the rest."}
{"experiment": "Mycobacterium tuberculosis growth inhibition, primary screen (AID 1259343)", "settings": "inhibition: at 10 µM, stronger effect = higher value; outcome: 10 uM"}
{"smiles": "COc1cccc(OCCCOc2ccc([N+](=O)[O-])cc2)c1", "inhibition": "27.9%"}
{"smiles": "Nc1cc(S(=O)(=O)Nc2ccc(Cl)cc2)ccc1Cl", "inhibition": "89.1% (active)"}
{"smiles": "O=C(NS(=O)(=O)c1cncc(Br)c1)c1ccc(OC(F)(F)F)cc1", "inhibition": "18.9%"}
{"smiles": "Brc1ccc(-c2ccc(Br)cc2)cc1", "inhibition": "38.3%"}
{"smiles": "CC(C)CCNC(=O)c1csc(-c2ccccc2)n1", "inhibition": "-48.7%"}
{"smiles": "COc1ccc(NC(=O)c2sc(=O)n(Cc3ccc(OC(F)(F)F)cc3)c2C)cc1", "inhibition": "55.9% (active)"}
{"smiles": "Cc1ccccc1Cn1c(C)c(C(=O)NCc2ccccc2C(F)(F)F)sc1=O", "inhibition": "65.1% (active)"}
{"smiles": "O=c1c2cc(O)ccc2oc2ccc(O)cc12", "inhibition": "87.5% (active)"}
{"smiles": "CC(C)CSc1nnc(SCC(=O)Nc2ccc(C#N)cc2)s1", "inhibition": "-25.3%"}
{"smiles": "CN=c1scc(-c2cc(Cl)ccc2Cl)n1N=Cc1ccc(O)cc1O", "inhibition": "65.9% (active)"}
{"smiles": "NC(=O)c1ccc(C(=O)N2CCC(=Cc3ccccc3)CC2)cc1", "inhibition": "-6.19%"}
{"smiles": "O=C(Nc1ccc(-c2ccco2)cc1)C1CCCN(C(=O)CCc2cnccn2)C1", "note": "(stereo unspecified)", "inhibition": "-19.9%"}
{"smiles": "O=C(O)C1CCCN1S(=O)(=O)c1cccs1", "note": "(stereo unspecified)", "inhibition": "-0.47%"}
{"smiles": "COc1ccc(NC2CC(O)C(CO)O2)cc1", "note": "(stereo unspecified)", "inhibition": "inactive"}
{"smiles": "CN(C)C(=O)CSCC(=O)O", "inhibition": "-0.78%"}
{"smiles": "Cc1cc(N)c2ccccc2[n+]1CCCCCCCCCC[n+]1c(C)cc(N)c2ccccc21", "inhibition": "72.6% (active)"}
{"smiles": "O=C(CCNc1ccc(-c2ccccc2)cc1)N1CCn2cncc2C1", "inhibition": "92.2% (active)"}
{"smiles": "C=C(C)Cn1c(SCCCC)nc2c1c(=O)[nH]c(=O)n2C", "inhibition": "-35.9%"}
{"smiles": "CCN(CC)c1cc(-c2ccccc2)nc(SCc2cccc(C(=O)O)c2)n1", "inhibition": "8.57%"}
{"smiles": "Cc1cc(=O)[nH]c(-n2nc(C)cc2NC(=O)C2CC2)n1", "inhibition": "100% (active)"}
{"smiles": "CC1CCN(C(=S)NC2CC3CCC2C3)CC1", "note": "(stereo unspecified)", "inhibition": "67.5% (active)"}
{"smiles": "O=c1ccc(-c2cccc(Br)c2)nn1Cc1ccc(F)cc1", "inhibition": "8.75%"}
{"smiles": "C=C1N(C)c2cc([N+](=O)[O-])c(N)cc2C1(C)C", "inhibition": "64.8% (active)"}
{"smiles": "c1ccc2c(c1)oc1c(NCC3CCCCC3)ncnc12", "inhibition": "23.3%"}
{"smiles": "Fc1ccc(Nc2nc3cc(Cl)ccc3o2)cc1Cl", "inhibition": "-2.2%"}
{"smiles": "Cc1cc(N)n(-c2nc3c(cnn3-c3ccccc3)c(=O)[nH]2)n1", "inhibition": "5.14%"}
{"smiles": "O=C(NCCc1ccc(Cl)cc1Cl)c1cn[nH]c1", "inhibition": "91.4% (active)"}
{"smiles": "CCCCCCn1c(N2CCN(Cc3ccc(Cl)c(Cl)c3)CC2)nc2c1c(=O)[nH]c(=O)n2C", "inhibition": "9.32%"}
{"smiles": "CC(=O)c1ccc(OC(=O)COc2ccc(Oc3ccc(C)cc3)cc2)cc1", "inhibition": "88.7% (active)"}
{"smiles": "O=c1cnnc(SCc2ccc(C(F)(F)F)cc2)[nH]1", "inhibition": "84.2% (active)"}
{"smiles": "CN(c1ccc(C(N)=O)nn1)C1CCc2ccccc2C1", "note": "(stereo unspecified)", "inhibition": "60.2% (active)"}
{"smiles": "N#Cc1cc2c(nc1SCC(=O)OCc1ccccc1)CCC2", "inhibition": "41.5%"}
{"smiles": "NC(=S)Nc1cccc(Br)c1", "inhibition": "32.7%"}
{"smiles": "O=c1[nH]c(=S)[nH]c(O)c1N=Nc1ccc2c(c1)OCCO2", "inhibition": "38.2%"}
{"smiles": "CC(C)CCc1nc(N2CCNCC2)c2cnn(-c3cccc(Cl)c3)c2n1", "inhibition": "41.8%"}
{"smiles": "OCC1(CO)COC(c2ccccc2)=N1", "inhibition": "56.2% (active)"}
{"smiles": "CC1CC(C)CN(S(=O)(=O)NCc2cc3ccccc3[nH]2)C1", "note": "(stereo unspecified)", "inhibition": "27.9%"}
{"smiles": "COc1ccc2nc(-n3nc(C)cc3NC(C)=O)sc2c1", "inhibition": "86% (active)"}
{"smiles": "O=C(NCc1cccnc1-n1cccn1)C1CCCN(Cc2cccnc2)C1", "note": "(stereo unspecified)", "inhibition": "-13.9%"}
{"smiles": "Cc1cccc(Cn2nc(-c3ccc(F)cc3)c3sc(C)nc3c2=O)c1", "inhibition": "94% (active)"}
{"smiles": "C#Cc1ccc(CN2CCC(C(=O)Nc3ccc(Oc4ccccc4)nc3)CC2)cc1", "inhibition": "-2.94%"}
{"smiles": "CC(C)c1cccc(N(C)Cc2cncn2C)c1", "inhibition": "42.1%"}
{"smiles": "O=C(COc1ccccc1)NN=Cc1ccc(Br)cc1", "inhibition": "89.4% (active)"}
{"smiles": "O=C(c1ccccc1)n1sc(=O)c2ccccc21", "inhibition": "61.1% (active)"}
{"smiles": "CCCCn1c(O)c(C=Nc2ccccc2C(=O)O)c(C)c(C#N)c1=O", "inhibition": "-10.6%"}
{"smiles": "Cc1nc(SCC(=O)N(C)Cc2ccsc2)c(C(N)=O)c(C)c1C", "inhibition": "-7.74%"}
{"smiles": "O=S(=O)(Nc1cc(Cl)cc(Cl)c1)c1cc(Cl)ccc1Cl", "inhibition": "56.9% (active)"}
{"smiles": "Cc1cc(NCCCn2ccnc2)n2ncc(-c3ccc(Cl)cc3)c2n1", "inhibition": "95.2% (active)"}
{"smiles": "c1ccc(-c2noc3nc(OCc4ccccn4)ccc23)cc1", "inhibition": "50.7% (active)"}
{"smiles": "COc1ccc(OCCCOc2cccc(Cl)c2Cl)cc1", "inhibition": "18.8%"}
{"smiles": "O=C(Nc1nc2ccc3ccccc3c2s1)c1ccccc1", "inhibition": "61.4% (active)"}
{"smiles": "CC(NC(=O)c1cccs1)c1ccc(Cl)s1", "note": "(stereo unspecified)", "inhibition": "-37.7%"}
{"smiles": "CN(C)c1nc(N)nc(Cn2nc(-c3ccc(F)cc3)oc2=O)n1", "inhibition": "91.8% (active)"}
{"smiles": "CC(NC(=O)c1ccc(Br)o1)C1CC2CCC1C2", "note": "(stereo unspecified)", "inhibition": "37.7%"}
{"smiles": "FC(F)(F)COCCCn1nnc(-c2ccsc2)n1", "inhibition": "79.5% (active)"}
{"smiles": "NC(=O)C1CCN(c2ccc(S(=O)(=O)C(F)(F)F)cc2)C1", "note": "(stereo unspecified)", "inhibition": "-74.6%"}
{"smiles": "O=c1c(O)c(-c2ccc(O)c(O)c2)oc2cc(O)cc(O)c12", "inhibition": "36.4%"}
{"smiles": "Cc1cccc(NC(=O)C2CCN(c3c(F)cc(C#N)cc3F)CC2)n1", "inhibition": "72.7% (active)"}
{"smiles": "O=c1c(C=NCc2ccco2)c(NCc2ccco2)nc2ccccn12", "inhibition": "88.3% (active)"}
{"smiles": "COc1cc(NC(=O)c2ccc(Cl)s2)cc(OC)c1", "inhibition": "3.54%"}
{"smiles": "CC1(C)CN(CC(=O)NCC(=O)N2CCCC2)c2cccc(Cl)c21", "inhibition": "-12.8%"}
{"smiles": "Cc1ccc(Cn2nnc3c(=S)nc[nH]c32)cc1", "inhibition": "92.2% (active)"}
{"smiles": "O=C(NC1CCCC1)c1ccccc1NS(=O)(=O)c1ccc(F)c(F)c1F", "inhibition": "18.7%"}
{"smiles": "Cc1cccc(-c2cccc(CNC(=O)c3ccc(=O)[nH]n3)c2)c1", "inhibition": "18.8%"}
{"smiles": "CC1CCc2nc(NC(=O)c3ccc([N+](=O)[O-])s3)sc2C1", "note": "(stereo unspecified)", "inhibition": "102% (active)"}
{"smiles": "Cc1ccc(CN2CCN(N=CC(Br)=Cc3ccccc3)CC2)c(C)c1", "inhibition": "98.3% (active)"}
{"smiles": "CNc1nnc(SCc2sc3ccccc3c2Cl)s1", "inhibition": "48.5%"}
{"smiles": "Cc1ccc2sc(NNC(=O)c3cc(=O)c4ccccc4o3)nc2c1C", "inhibition": "72.2% (active)"}
{"smiles": "CCc1ccc(S(=O)(=O)N2CCC(CO)(Cc3ccc(OC)cc3)CC2)s1", "inhibition": "15.3%"}
{"smiles": "Cn1ncc(NCc2ccc(-c3ccc4c(c3)CCO4)cc2)c(Cl)c1=O", "inhibition": "68.8% (active)"}
{"smiles": "CCCCCCOc1ccc(C(=O)NNS(=O)(=O)c2ccc(C(=O)OC)cc2)cc1", "inhibition": "94.8% (active)"}
{"smiles": "CC(=O)N1CCc2cc(-c3nc(COc4ccccc4)sc3C)ccc21", "inhibition": "37.8%"}
{"smiles": "CC(C)(C)c1ccc(OCc2ccc(C(=O)OCC#N)cc2)cc1", "inhibition": "-2.26%"}
{"smiles": "CCCc1cc(=O)[nH]c(-n2nc(C)cc2NC(=O)c2ccc(F)cc2)n1", "inhibition": "101% (active)"}
{"smiles": "CCC(CC)c1nnc(NC(=O)c2cc(C)cc(C)c2)s1", "inhibition": "51.2% (active)"}
{"smiles": "CC(=O)NCCC1CCN(c2nncc(-c3ccc(Cl)cc3)n2)CC1", "inhibition": "38%"}
{"smiles": "O=C(Nc1cccc(-c2cccc(Cl)c2)c1)C1CCN(C2CCOCC2)CC1", "inhibition": "88.7% (active)"}
{"smiles": "COc1cccc(F)c1OCc1nc(CC2CC2)no1", "inhibition": "-44.2%"}
{"smiles": "Cc1ccc(Cn2ncc3cc(Br)cnc32)cc1", "inhibition": "97% (active)"}
{"smiles": "CNc1nc(=S)[nH]c2ccccc12", "inhibition": "72.5% (active)"}
{"smiles": "CC(C)(C)c1ccc(C=NOCc2ccc([N+](=O)[O-])cc2)cc1", "inhibition": "-20.2%"}
{"smiles": "O=C1CCCC2=C1C(c1cccs1)n1ncnc1N2", "note": "(stereo unspecified)", "inhibition": "-18.9%"}
{"smiles": "CNS(=O)(=O)c1ccc(C(=O)N2CCc3ccccc32)o1", "inhibition": "89.9% (active)"}
{"smiles": "O=C1CCC(C(=O)Nc2ccc(F)c(-n3cccc3)c2)CN1", "note": "(stereo unspecified)", "inhibition": "68.1% (active)"}
{"smiles": "CC(C)(C)C(=O)COC(=O)CNC(=O)c1ccccc1", "inhibition": "93.8% (active)"}
{"smiles": "Cc1cc(NCCOCCO)n2ncc(-c3ccc(Cl)cc3)c2n1", "inhibition": "-5.37%"}
{"smiles": "C=C(Br)Cn1c(-c2cccs2)nc2ccccc21", "inhibition": "4.18%"}
{"smiles": "Clc1ccc(-c2noc(CSc3ccc(Br)cc3)n2)cc1", "inhibition": "66.5% (active)"}
{"smiles": "Clc1cnc(NN=Cc2ccco2)c(Cl)c1", "inhibition": "85.9% (active)"}
{"smiles": "CCOC(=O)C1CSC(Cc2ccc(OCc3ccc([N+](=O)[O-])cc3)cc2)N1", "note": "(stereo unspecified)", "inhibition": "66% (active)"}
{"smiles": "C=CCNC(=S)Nc1ccc(Cl)cc1F", "inhibition": "35.1%"}
{"smiles": "CCOC(=O)CC(=O)CSc1nc(-c2cccc(C)c2)ns1", "inhibition": "82.2% (active)"}
{"smiles": "COc1cc(C(=O)Nc2ccc(-c3cnco3)cc2)ccc1C", "inhibition": "49.6%"}
{"smiles": "COc1cccc(OCCCOc2ccc(/C=C3\\C(=N)N4N=CSC4=NC3=O)cc2)c1", "inhibition": "88.5% (active)"}
{"smiles": "COc1cccc(-c2cc(CC(=O)NC3CCCC3)no2)c1", "inhibition": "19.6%"}
{"smiles": "Cc1cccc(-c2ccc(NC(=O)C3CCN(C(=O)c4nonc4C)CC3)cc2)c1", "inhibition": "92.3% (active)"}
{"smiles": "O=C1NC(=O)C(=Cc2cc(Br)c(Sc3ccc(Cl)cc3)o2)S1", "inhibition": "85.2% (active)"}
{"smiles": "CCCn1nc(C(=O)NC(C)c2nnc3n2CCC3)ccc1=O", "note": "(stereo unspecified)", "inhibition": "3.57%"}
{"smiles": "O=C(Nc1ccc(Oc2ccccc2F)cc1)C1CCN(C(=O)C#Cc2ccccc2)CC1", "inhibition": "89.6% (active)"}
{"smiles": "CCCC(=O)N1CCCC1C(=O)Nc1ccc(-c2ccccc2)nn1", "note": "(stereo unspecified)", "inhibition": "-13%"}
{"smiles": "CCc1cc(=O)[nH]c(-n2nc(C)cc2NC(=O)c2cccc([N+](=O)[O-])c2)n1", "inhibition": "102% (active)"}
